Results published in PMC5540273 (PLoS ONE, 2017).

tested on: EPHA7; settings: concentration: 1 μM, replicates: in singlicate; n = 1
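Also: KINOMEscan kinase panel screen.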

| Compound | %Inh |
| --- | --- |
| CCn1c(-c2ccoc2)nc2cnccc21 [SB-733887] | 12% |
| O=c1cc(N2CCOCC2)nc2n(Cc3ccc(F)c(Cl)c3)ccn12 [GSK2297099] | 6% |
| Cc1cccc(-c2nc(Nc3ccc4c(cnn4C)c3)c3ccccc3n2)n1 [GW876731] | 0% |
| Cl.NS(=O)(=O)c1cccc(Nc2cc(-c3ccc(F)cc3)n[nH]2)c1 [GW824645] | 0% |
| COc1cc(Nc2nccc(N3CCC(NC(=O)C4COc5ccccc5O4)C3)n2)cc(OC)c1OC (centres unmarked) [GSK1379761] | 0% |
| COC(=O)c1c(-c2ccccc2)c2cc(Br)ccc2c(=O)n1Cc1ccc(NC(=O)CCC(=O)O)cc1 | 5% |
| CN1C(=O)C(Nc2cc(Cl)c(O)c(Cl)c2)=C(c2ccc(Cl)cc2)C1=O [SB-404321] | 0% |
| CCC(=O)c1c(-c2ccccc2)c2cc(Cl)ccc2c(=O)n1Cc1cc(S(C)(=O)=O)n(CC(N)=O)n1 | 0% |
| Nc1ncnc2c1ncn2-c1ccc(Cl)cc1 [AH2635] | 0% |
| O=C(NCc1cccs1)c1cc(C(=O)c2c(Cl)cccc2Cl)c[nH]1 [GW823670] | 0% |
| CCn1c(-c2nonc2N)nc2ccccc21 [SB-693162/GW549034] | 0% |
| O=C(NCCNc1ccnc(Nc2ccc(F)cc2)n1)Nc1ccc2c(c1)OCO2 [GSK1379882] | 0% |
| COc1ccc(Nc2nccc(N3CCC(NS(=O)(=O)c4ccc(NC(C)=O)cc4)C3)n2)cc1 (centres unmarked) [GSK1379729] | 17% |
| COc1cc2nccc(Nc3cccc(Oc4ccccc4)c3)c2cc1OC.Cl [GW284543] | 0% |
